Results on 1 compound are retold here after PubChem BioAssay AID1159580 (chemical genetic matrix, 2015).

In all, about 5,500 compounds went through this assay and about 2,000 (36%) were called active. About 18% were inconclusive and are not listed. The list shows a part of the results. A number with no mark means an inactive call. No stated cut-off is given here; in the data, active means normalized growth mostly below about 0.91 (no sharp cut-off); inconclusive means no clear call, values can overlap the other calls; inactive means mostly above about 0.92.

The assay in a line: chemical genetic growth profiling, strain panel (AID 1159580).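 Further: tested at 20 µM; growth read once vehicle control cultures reached saturation at 30 °C; 1 = growth at the plate median or of vehicle wells; lower values mean less growth of the strain.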 As to conditions: S. cerevisiae deletion strains, growth OD.

As for `O=C(O)c1cc[c]([Hg][Cl])cc1`, the normalized growth is 0.825 (active) (locus YAL040C, strain CLN3, active compounds read low); 1.01 (locus YCL061C, strain MRC1 (second series), active compounds read low); 1 (locus YDR150W, strain NUM1, active compounds read low); 0.943 (locus YDR363W, strain ESC2, active compounds read low); 0.757 (active) (locus YER002W, strain NOP16, active compounds read low); 0.339 (active) (locus YGR078C, strain PAC10, active compounds read low). Further, the normalized growth is 0.981 (locus YMR307W, strain GAS1, active compounds read low); 0.955 (locus YNL128W, strain TEP1, active compounds read low); 0.918 (locus YNL175C, strain NOP13, active compounds read low); 0.731 (active) (locus YNL197C, strain WHI3, active compounds read low); 0.948 (locus YNL224C, strain SQS1, active compounds read low); 1.01 (locus YNL322C, strain KRE1, active compounds read low). Further, the normalized growth was 0.77 (active) (locus YOR083W, strain WHI5 (second series), active compounds read low) and 0.961 (locus YPL055C, strain LGE1, active compounds read low).
